Screening results from PubChem.
697 NFkB inh – inhibitors of PMA/ionomycin-induced NF-kB reporter, 697 cells, primary screen, B-cell NF-kB inhibitor project, cell-based, luminescence, uHTS; AID 435022, 2010; hit rate 0.33% among 330,000; inhibition, % at 4 µM; 697 B-cell NF-kB luciferase reporter, 16 h; in the data active means inhibition above about 35%
Mdm2 MdmX PPI – inhibitors of human Mdm2-MdmX association, primary screen, cell-based, luminescence, split luciferase, SaOS-2, uHTS; Protein Mdm4 (Homo sapiens) + E3 ubiquitin-protein ligase Mdm2 (Homo sapiens), …; SaOS-2 split-luciferase Mdm2/MdmX complementation; inhibition, % at 8 µM; hit rate 3% among 330,000;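 active means inhibition of at least 50% at 8 µM in the primary screen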
Target sequence (O15151 whole entry, looked up): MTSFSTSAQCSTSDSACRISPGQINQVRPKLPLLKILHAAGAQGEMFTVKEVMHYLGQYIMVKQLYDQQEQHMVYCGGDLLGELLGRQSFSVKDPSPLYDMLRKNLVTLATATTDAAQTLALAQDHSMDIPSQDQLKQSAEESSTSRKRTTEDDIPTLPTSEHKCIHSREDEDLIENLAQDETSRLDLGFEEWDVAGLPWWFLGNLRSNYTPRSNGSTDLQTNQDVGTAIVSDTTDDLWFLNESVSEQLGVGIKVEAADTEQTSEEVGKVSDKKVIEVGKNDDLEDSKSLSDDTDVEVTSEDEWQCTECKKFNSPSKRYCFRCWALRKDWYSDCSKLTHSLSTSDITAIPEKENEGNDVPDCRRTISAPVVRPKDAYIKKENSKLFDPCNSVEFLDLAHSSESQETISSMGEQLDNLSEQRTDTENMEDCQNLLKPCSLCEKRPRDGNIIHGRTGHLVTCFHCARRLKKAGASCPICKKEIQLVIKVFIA
Target sequence (Q00987 whole entry, looked up): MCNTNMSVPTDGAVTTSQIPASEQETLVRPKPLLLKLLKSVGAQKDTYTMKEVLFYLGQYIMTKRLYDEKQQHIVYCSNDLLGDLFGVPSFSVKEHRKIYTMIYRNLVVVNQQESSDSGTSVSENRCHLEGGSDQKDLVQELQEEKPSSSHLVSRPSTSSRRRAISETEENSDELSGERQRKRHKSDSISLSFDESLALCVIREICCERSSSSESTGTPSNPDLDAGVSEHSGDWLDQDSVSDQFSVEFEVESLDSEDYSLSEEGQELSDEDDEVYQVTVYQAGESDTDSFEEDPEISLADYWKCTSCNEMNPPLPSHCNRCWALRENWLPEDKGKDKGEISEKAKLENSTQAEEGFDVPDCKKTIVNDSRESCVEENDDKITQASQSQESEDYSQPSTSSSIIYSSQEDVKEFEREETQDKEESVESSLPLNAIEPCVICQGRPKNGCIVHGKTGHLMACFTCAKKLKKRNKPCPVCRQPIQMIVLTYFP
CSC inhib – cancer stem cell viability inhibitors, primary screen, luminescence | cancer stem cell-like cells viability | inhibition, % at 7.5 µM | hit rate 1.1% among 300,000; in the data active means inhibition above about 75%; inconclusive means no clear call, values can overlap the other calls; tested in HMLE shEcad cells
Jurkat NFkB inh – inhibitors of induced NF-kB luciferase reporter, primary screen, TCR NF-kB activation inhibitor project, cell-based, luminescence, uHTS. Jurkat, PMA/ionomycin-induced NF-kB luciferase reporter. inhibition, % at 4 µM. hit rate 0.53% among 330,000; in the data active means inhibition above about 50%
Gli-Sufu antag – Gli-Sufu pathway antagonists, primary screen, luciferase luminescence, Sufu-KO-LIGHT cells, uHTS | Sufu-KO-LIGHT fibroblasts, Gli luciferase reporter luminescence | inhibition, % at 5 µM | hit rate 0.74% among 340,000 | AID 588413, 2011;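 active means inhibition above about 55%, limit read from the data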;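 further: 0% = DMSO-treated cells and 100% = wells with medium but no cells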
aSyn 5UTR inh – MLPCN primary screen, SNCA 5' untranslated region. alpha-synuclein 5'UTR reporter, inhibitor activity. inhibition, % (tested at 7.5 µM). hit rate 0.82% among 300,000. AID 1813, 2009; in the data active means inhibition above about 60%; inconclusive means no clear call, values can overlap the other calls;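 further: H4 neuroglioblastoma cells stably carrying SNCA 5'UTR luciferase fusion; 0% = DMSO wells and 100% = positive control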
Mdm2-MdmX conf – Mdm2-MdmX complex disruptors, retested hits, confirmation, luminescence, single concentration. hit rate 55% among 10,000. AID 489028, 2010. inhibition, % at 8 µM. Mdm2-MdmX binding, luminescent assay. shares compounds with Mdm2 MdmX PPI; in the data active means inhibition above about 40%
FLuc counter – full-length luciferase signal inhibition, confirmation, counter-screen for Mdm2/MdmX interaction inhibitor project, cell-based, single concentration, SaOS-2 | inhibition, % at 8 µM | SaOS-2 full-length luciferase counterscreen, luminescence | AID 504607, 2011 | hit rate 77% among 6,200 | shares compounds with Mdm2 MdmX PPI;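 active means mean inhibition at 8 µM reaching about 37%, which flags the compound as non-specific, limit read from the data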;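 further: p53-null SaOS-2 cells with luciferase driven by a doxycycline-inducible promoter; compound on cells about two nights before reading with doxycycline added after day one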
The depositor's hits bear a star; ? = inconclusive; . = not tested or not shown. Rows were chosen to be rich in hits. Some 4.5% of all compounds tested hit in one or more screens of this group.

SMILES	697 NFkB inh	Mdm2 MdmX PPI	CSC inhib	Jurkat NFkB inh	Gli-Sufu antag	aSyn 5UTR inh	Mdm2-MdmX conf	FLuc counter
CC1CCc2cc(F)ccc2N1C(=O)CSc1nnc2c(n1)[nH]c1ccc(F)cc12 (stereo not drawn)	17	84*	46	7	9	-19	24	.
O=C(Cc1coc2cc(O)ccc12)N1CCN(S(=O)(=O)c2ccc(Br)cc2)CC1	.	.	.	.	1	.	.	.
CC(=O)NC(c1cccc([N+](=O)[O-])c1)c1ccc2cccnc2c1O (stereo not drawn)	-21	77*	102*	49	.	123*	81*	24
O=C(O)CCCNC(=O)c1ccccn1	-16	-27	-7	-6	46	-1	.	.
CCCCCc1cc(=O)oc2c(C(CCN3CCCCC3)c3ccc4c(c3)OCO4)c(OC)cc(OC)c12 (stereo not drawn)	13	93*	?	31	-6	30	49*	65*
COc1ccc(-c2sc3ccc(N4CCOCC4)cc3c2-c2ccc(O)cc2)cc1	-14	8	64	-9	23	.	.	.
Cc1cccc(C)c1Oc1nc(-c2ccccc2)ncc1S(=O)(=O)c1ccccc1	-4	52*	33	5	17	56	3	.
Cc1ccccc1/C=C/C(=O)c1ccc([N+](=O)[O-])o1	8	100*	41	4	7	24	86*	55*
CN(C)c1ccc(Nc2cc(Cl)ncn2)cc1	-23	6	-1	-26	-23	10	.	.
Oc1c(Cl)cc(Cl)cc1/C=N/Nc1ncc(Br)cn1	11	67*	-2	33	51	43	69*	23
O=C(Nc1nnc(-c2ccc(Cl)cc2)o1)C1CCCCC1	7	32	11	-7	-8	-80	.	.
COc1ccc(/C=C/C(=O)NC(=S)NNC(=O)c2cccs2)cc1	-89	54*	12	5	-6	1	53*	73*
CC(C)c1ccc(NC(=O)CN2C(=O)c3ccccc3S2(=O)=O)cc1	-6	37	9	-3	-19	13	.	.
CC(=O)NS(=O)(=O)c1ccc(NC(=O)c2ccccn2)cc1	6	-23	-18	-3	-10	-16	.	.
CNC(=S)N/N=C/c1c2ccccc2c(Cl)c2ccccc12	-7	19	10	-16	-16	12	.	.
COc1ccc(N2C(=NC(=O)C3CCCCC3)SC3CS(=O)(=O)CC32)c(OC)c1 (stereo not drawn)	7	6	-6	-20	36	26	.	.
Cc1cccc(C)c1NC(=O)C(C)Sc1nnc(C)n1CC1CCCO1 (stereo not drawn)	6	-10	.	19	40	1	.	.
COc1cc(C2CC(=O)N(c3ccc(C)cc3)C(=O)C2)cc(OC)c1OC	-35	54*	50	21	-16	2	41*	61*
COc1cc(C(=O)Nc2cccc(NC(=O)c3cccs3)c2)cc(OC)c1OC	9	46	-4	-2	9	16	.	.
O=C(CCl)NCCCCCCCCCNC(=O)CCl	-33	64*	10	10	14	-37	42*	40*
CCCN(CC(=O)Nc1cc(Cl)cc(Cl)c1)CC(=O)Nc1ccc(F)c(F)c1F	-14	52*	.	-1	3	-15	15	.
CCN(CC)c1ccc(N=Cc2ccc(N(CC)CC)cc2O)cc1	-6	15	11	-6	-15	-20	.	.
